CF NFkB inh: inhibitors of PAF-induced NF-kB signaling, primary screen, cell-based, GFP fluorescence, uHTS. KKLEB NF-kB-GFP reporter, GFP fluorescence overnight. inhibition, % at 5 µM. hit rate 0.86% among 360,000;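 active = at least 50% inhibition at 5 µM, scaled per plate between neutral and stimulator controls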;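 also: PAF is a Pseudomonas aeruginosa culture filtrate used as stimulus; plate controls were PAF-stimulated DMSO wells for no effect and unstimulated DMSO wells for full effect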
Shn3 3UTR inh: reduction of Shn3 3'UTR firefly luciferase signal, primary screen, Schnurri-3 inhibitor project, cell-based, Clone20 osteoblasts, set 2; Clone20 osteoblast Shn3 3'UTR firefly luciferase, 24 h; inhibition, % at 12.5 µM; hit rate 0.52% among 360,000; AID 588674, 2011;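 active = mean inhibition of at least 75% with every replicate also reaching 75%; inconclusive = mean inhibition at least 75% but some replicate below; inactive = mean inhibition below 75%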;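 also: 0% = median of neutral control wells and 100% = pilot-screen positive control compound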
EWS-Fli block: EWS/Fli-driven NR0B1 reporter inhibitors, primary screen, A673 cells, NR0B1 luciferase, luminescence, MLPCN library. viability-normalised. inhibition, % at 12.6 µM. hit rate 0.67% among 350,000;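 active = mean inhibition of at least 50% after viability correction, with every replicate also passing that limit; inconclusive = mean reaches 50% but only one of two replicates passes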;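 also: firefly luciferase signal divided by Alamar Blue viability fluorescence both relative to DMSO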
KKLEB tox: cytotoxicity in KKLEB CF airway cells, primary screen, cytotoxicity control for CF NF-kB inhibitor project, cell-based, uHTS, fluorescence assay plates. hit rate 0.36% among 360,000. AID 602141, 2011. activity change (cytotoxicity), % at 5 µM. KKLEB CF airway cells viability, ATPlite luminescence, overnight; active compounds read low; cells stimulated with P. aeruginosa culture filtrate;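 active = corrected activity change at or below -50% at 5 µM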
PAX8 reporter: inhibitors of PAX8-driven TPO luciferase reporter, primary screen, RMG-I cells, single concentration. SteadyGlo, 24 h. inhibition, % at 12.6 µM. hit rate 1.2% among 360,000. AID 652154, 2013;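 active = mean replicate inhibition at least 60% with every replicate also reaching 60%; inconclusive = only one of the two criteria is met; inactive = mean below 60% and not all replicates reaching 60%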;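 also: luciferase light reporting Pax8 driven TPO promoter activity; plate controls were median of neutral control wells for no effect and mitoxantrone controls for full effect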
LGR2 antag: inhibitors of bursicon-induced LGR2 CRE-luciferase signal, primary screen, cell-based, HEK293, CRE-luciferase reporter, bursicon stimulation; inhibition, % at 9.99 µM; hit rate 0.35% among 380,000; AID 720647, 2013; bursicon-stimulated, 4 h;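 active = drop in luminescence signal, shown as inhibition above about 50% in the replicate tests, limit read from the data, passing the limit was not always enough; inconclusive = probably only some replicates passing the limit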;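 also: agonist challenge used bursicon conditioned medium at about half maximal strength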
CF NFkB inh conf: inhibitors of PAF-induced NF-kB signaling, retest, confirmation, cell-based, GFP fluorescence, single concentration. hit rate 64% among 1,300. inhibition, % at 5 µM. AID 602472, 2012. KKLEB CF airway cells, overnight. shares compounds with CF NFkB inh; in the data active = inhibition above about 40%;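 also: stimulus PAF is a Pseudomonas aeruginosa filtrate and not platelet activating factor; plate controls were DMSO wells with stimulus for no effect and unstimulated DMSO wells for full effect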
* marks the source's active call; other numbers are inactive results; ? = inconclusive; . = not tested or not shown; ! = not active in a repeat. Most compounds without a hit are left out; they make up all but 2% or so of the library.

SMILES | CF NFkB inh | Shn3 3UTR inh | EWS-Fli block | KKLEB tox | PAX8 reporter | LGR2 antag | CF NFkB inh conf
C=CCn1c(Oc2cc(C)ccc2C)nc2c1c(=O)n(C)c(=O)n2C | 26.7 | -8.9 | 2.4 | -14.2 | . | 24.2 | .
COC(=O)N1C(=O)[C@@](c2ccc(OC)cc2)(C(C)C)N1C(=O)OC | 69.1* | -14.3 | . | -11.9 | . | 28.2 | 57.3*
C[C@@H]1CCCCO[C@H](CN(C)Cc2ccc(C(=O)Nc3ccccc3N)cc2)[C@@H](C)CN([C@H](C)CO)C(=O)c2cc(NS(=O)(=O)c3ccccc3)ccc2O1 | . | . | -4.5 | . | 21.6 | 12.0 | .
CCOc1cc(/C=C2\COc3ccccc3C2=O)cc(Br)c1OCC(=O)N(C)C | 97.8* | 75.3 | 63.1* | -32.1 | 10.4 | -1.4 | -195.8
CC(=O)OC1CCC2(C)C(CCC3C4CC=C(C(C)=O)C4(C)OC(=O)CC32)C1 (centres undefined) | 95.7* | ? | 15.2 | -14.3 | 100.5* | 106.6* | 101.0*
C#CC[N+]1(CC#Cc2cccc(C)c2)CCCCC1 | 6.3 | 8.7 | 7.3 | -0.2 | 25.4 | -7.1 | .
COC(=O)/C(=C1/Oc2ccc(C(C)(C)C)cc2S1)C(F)(F)F | -11.9 | -60.6 | -33.8 | 4.4 | -13.2 | -49.6 | .
C/C(=N\NC(=O)c1cc(C)nc2ccccc12)c1ccncc1 | -8.5 | 5.8 | . | 3.8 | 1.4 | -0.6 | .
O=C(Nc1ccc(-c2nc3ncccc3o2)cc1)c1ccc([N+](=O)[O-])o1 | 85.8* | 97.0* | 25.7 | -44.4 | 10.0 | -6.0 | -121.4
O=C1c2ccccc2C(=O)c2[nH]cnc21 | -25.5 | 17.0 | 34.0 | 2.1 | 1.8 | 8.9 | .
Cc1nn(-c2ccccn2)c2c1-c1nc(N)ncc1CC2 | 57.9* | -63.9 | . | -11.5 | -178.6 | . | 54.4*
COc1ccc(CN(C)C[C@@H]2OCCCC[C@@H](C)Oc3ccc(NC(=O)Nc4ccc(C(F)(F)F)cc4)cc3C(=O)N([C@H](C)CO)C[C@@H]2C)cc1 | . | . | -8.1 | . | -6.3 | . | .
CCCC#Cc1ccc([C@@H]2[C@@H](CO)N3CCCCN(S(=O)(=O)Cc4ccccc4)C[C@@H]23)cc1 | . | . | -4.7 | . | -7.6 | 7.8 | .
Cn1cc([N+](=O)[O-])c(C(=O)Nc2ccc(Br)cn2)n1 | 16.2 | -9.7 | . | 9.6 | . | -2.3 | .
C[C@H]1CCCCO[C@H](CN(C)Cc2ccncc2)[C@@H](C)CN([C@@H](C)CO)C(=O)c2cc(NC(=O)Nc3ccc(C(F)(F)F)cc3)ccc2O1 | . | . | 9.3 | . | 58.0 | 11.6 | .
CC1(C)CC(=O)C2=C(C1)N(CCN1CCOCC1)C1=C(C(=O)CC(C)(C)C1)C2c1ccc(Cl)cc1 | 56.6* | 4.2 | 14.2 | -0.5 | -5.4 | 0.8 | 3.4
C[C@@H]1CCCCO[C@H](CN(C)Cc2ccccc2)[C@H](C)CN([C@@H](C)CO)C(=O)c2cc(NC(=O)c3ccccc3)ccc2O1 | . | . | 3.5 | . | -24.3 | -13.4 | .
O=C(Nc1ccccc1)c1cc2ccccc2c(=O)s1 | 61.9* | -60.1 | . | -9.1 | -65.6 | -36.2 | 68.4*
CCc1nccn1C(=O)c1cnn2c(C(F)F)cc(-c3ccc(C)cc3)nc12 | 68.1* | 46.3 | -8.4 | -44.1 | 19.4 | -11.4 | 91.1*
COc1cc2oc(=O)cc(-c3ccc(-c4ccc(N(C)C)cc4)cc3)c2c(OC)c1OC | 52.1* | 9.6 | -11.6 | -27.8 | -40.1 | 4.2 | 66.3*
CC(=O)Nc1nonc1-c1nc2ccccc2n1CC1CC1 | 59.7* | 10.8 | . | -22.2 | -30.4 | . | 45.2*
O=C(Nc1c(Cl)ccc2nsnc12)c1ccc([N+](=O)[O-])o1 | 86.8* | 75.8 | ? | -20.4 | 41.8 | 6.8 | -5.7
O=C(c1ccc(S(=O)(=O)c2cccc(Cl)c2)c([N+](=O)[O-])c1)N1CCN(c2ccccn2)CC1 | 86.1* | 68.8 | 1.6 | -45.0 | 34.1 | 58.7* | -74.3
Cc1ccc(S(=O)(=O)Nc2cccc3c2O[C@H](CN(C)CC2CC2)[C@H](C)CN([C@H](C)CO)C3=O)cc1 | . | . | -11.8 | . | -20.0 | 1.7 | .
COc1ccccc1N1CCN(CCCC(=O)c2ccc(F)cc2)CC1 | 0.8 | -2.0 | -4.3 | -12.3 | -4.4 | -7.5 | .
SMILES | CF NFkB inh | Shn3 3UTR inh | EWS-Fli block | KKLEB tox | PAX8 reporter | LGR2 antag | CF NFkB inh conf
O=C(O)c1ccccc1NC(=S)NC(=O)c1sc2ccccc2c1Cl | 27.6 | -8.6 | -10.3 | -0.8 | -31.1 | 1.3 | .
CCCNC(=O)N(C)C[C@H]1Oc2ncc(C#CCC(C)C)cc2C(=O)N([C@H](C)CO)C[C@@H]1C | . | . | 10.2 | . | 3.3 | -26.4 | .
CC(=O)[C@@]1(O)CC[C@H]2[C@@H]3C[C@H](C)C4=CC(=O)CC[C@]4(C)[C@H]3CC[C@@]21C | 53.9* | 7.4 | 0.2 | 17.7 | 10.5 | 5.6 | -85.7
COc1ccc2c3c(n(C)c2c1)[C@@H](CO)N(Cc1ccccc1F)CC31CN(C(C)=O)C1 | . | . | -9.1 | . | -63.5 | 3.5 | .
C[C@H]1CCCCO[C@H](CN(C)S(=O)(=O)c2cccs2)[C@@H](C)CN([C@@H](C)CO)C(=O)c2cc(NS(=O)(=O)c3cccs3)ccc2O1 | . | . | 3.9 | . | 17.0 | 15.6 | .
c1cc2[nH]snc2c2nc(C3CC3)nc12 | 74.2* | -3.0 | . | 0.1 | . | . | 67.8*
CC1C(=O)N(Cc2cn(Cc3ccco3)nn2)CCS(=O)(=O)N1Cc1ccc(-c2ccccc2C(F)(F)F)cc1 (centres undefined) | 66.0* | 11.1 | 1.6 | -22.7 | 3.3 | . | 52.1*
CN(C)CC#Cc1ccc([C@@H]2[C@H]3CN(CC4CCOCC4)CCCCN3[C@H]2CO)cc1 | . | . | 8.9 | . | 2.8 | -6.9 | .
COc1ccc2[nH]cc(C(=O)CN3CC(C)CC(C)C3)c2c1 (centres undefined) | 4.3 | -12.6 | -4.2 | -2.6 | 22.5 | 5.7 | .
CC(=O)Oc1ccc(OC(C)=O)c(SCCCCCCl)c1 | 57.7* | 95.0* | 53.6* | -9.8 | 14.7 | 18.3 | 10.0
N#C[C@@H]1[C@@H](c2ccccc2C2=CCCC2)[C@H](CO)N1C(=O)CN1CCOCC1 | . | . | 15.3 | . | . | 0.6 | .
CC(C)(C)[S@@](=O)N1Cc2cc(C(=O)NCc3ccccc3F)nc(-c3cccc(-c4ccncc4)c3)c2[C@H]1CCO | . | . | 6.2 | . | 24.2 | -6.7 | .
Cc1ccc(NC(=O)Nc2nnc(-c3ccncc3)s2)cc1C | 89.7* | -10.5 | -35.5 | -29.7 | -41.9 | ? | 77.0*
CN(C)C(CNC(=O)C1CCN(S(=O)(=O)c2ccccc2)CC1)c1ccccc1 (centres undefined) | 71.2* | -7.3 | 4.6 | 29.8 | -1.8 | -4.7 | 0.0

Bioassay records: PubChem, several laboratories
